Laboratory results taken from PubChem BioAssay (NCATS).
Inconclusive results are not listed. The source made the active and inactive calls. The call rests on the fitted dose curve; in most records, active means well fitted curve in the direction sought with a large enough effect; inconclusive means small, poorly fitted or top-dose-only effect, or another doubt; inactive means no such curve, though single readings can be large; an effect the other way counts as inactive or inconclusive.

Experiments:
[1] = Cellular Toxicity (caspase-3) Mesangial (AID 660); settings: mesangial cells, normalized: DMSO 0%, 100 µM tamoxifen 100%; at 91.7 µM (top of the series);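 further: combined caspase 3 and 7 activity read by Caspase-Glo luminescence; cells exposed to compound for 16 h before the caspase read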
In short: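 Concentration-response qHTS: compound-induced rise in caspase 3/7 luminescence in human mesangial cells after 16 h, normalized to DMSO and 100 uM tamoxifen controls.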

[2] = Cellular Toxicity (caspase-3) SK-N-SH (AID 661);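 further: cells exposed to compound for 16 hours; 0% = DMSO basal and 100% = 10 µM staurosporine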
In short: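 Caspase 3/7 activation is measured as a luminescence increase from aminoluciferin released by substrate cleavage in SK-N-SH cells after 16 hr compound treatment; values are AC50 from concentration-response curves.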

[3] = Cellular Toxicity (caspase-3) H-4-II-E (AID 663); settings: H-4-II-E rat hepatoma, scaled: DMSO 0%, 100 µM tamoxifen 100%; at 92.2 µM (top of the series);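 further: cells exposed to compound for 16 hr before readout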
In short: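 Luminescence from caspase-cleaved aminoluciferin substrate, read 20 min after reagent addition, reports caspase 3/7 activation in rat H-4-II-E cells after 16 hr compound exposure. Normalized to DMSO (basal) and 100 uM tamoxifen (100%); AC50 from Hill fits.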

[4] = Cellular Toxicity (caspase-3) Hek293 (AID 664); settings: HEK293 caspase-3 activation, DMSO = 0%, 100 µM tamoxifen = 100%; at 92.2 µM (top of the series);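 further: cells exposed to compound for 16 h at 37 °C before readout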
In short: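 Activation of caspase-3/7 is measured as increased luminescence from cleaved peptide-aminoluciferin substrate in HEK293 cells treated 16 hours at 37 °C. AC50 values come from Hill-equation fits of concentration-response data.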

[5] = Cellular Toxicity (caspase-3) N2a (AID 665);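 further: compound exposure lasted 16 h at 37 °C before readout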
In short: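 Plated mouse neuroblastoma N2a cells received titrated compounds for 16 h in complete medium. Caspase activity was then detected with a peptide-aminoluciferin luminescent reagent.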

[6] = Cellular Toxicity (caspase-3) NIH 3T3 (AID 666);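 further: 0% = DMSO basal and 100% = 100 µM tamoxifen stimulation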
In short: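 Concentration-response qHTS in NIH 3T3 mouse fibroblasts scores caspase-3/7 activation as rising luminescence after 16 hr compound exposure. Signals are scaled between DMSO-only and 100 uM tamoxifen.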

[7] = Cellular Toxicity (caspase-3) Renal Proximal Tubule (AID 667); settings: Potency: caspase-3 activation;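 further: cells exposed to compound for 16 hours at 37 °C before detection; 0% = DMSO basal and 100% = 10 µM staurosporine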
In short: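 Luminescent caspase 3/7 signal from peptide-aminoluciferin cleavage measures apoptosis in freshly isolated rat kidney proximal tubule cells after 16 h compound exposure. Concentration-response data are normalized to DMSO and 10 uM staurosporine, and AC50 values come from Hill equation fits.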

[8] = target: Cytochrome P450 3A4 (Homo sapiens) (UniProt P08684); test: qHTS Assay for Inhibitors and Substrates of Cytochrome P450 3A4 (AID 884); further: on the % scale 0 is the no-effect control and ±100 the full control effect; nearly all actives have a fitted effect of over 50% in size
In short: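 20 nM human CYP3A4 with 25 uM Luciferin-PPXE (at KM) in 200 mM KPO4, preincubated 10 min with compound; NADPH regeneration started a 60 min RT reaction. Luciferin detected by luminescence, normalized to 57 uM ketoconazole as full inhibition.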

[9] = Cell Viability - LYMP2-001 (AID 921);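 further: 0% = DMSO only and full inhibition = tetraoctylammonium bromide control wells; nearly all actives have a fitted effect of over 70% in size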
In short: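 CellTiter-Glo luminescence (intracellular ATP) after 24 hr compound exposure at 37 C, 2500 lymphoblastoid cells/well in complete medium. AC50 fitted with standard Hill equation; tetraoctylammonium bromide positive control.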

[10] = MultiTox-Fluor Cytotoxicity Assay - LYMP1-001 - Dead Cells (AID 946);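 further: 0% = DMSO and 100% = tetraoctylammonium bromide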
In short: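 AC50 from Hill fit of concentration-response; data normalized to DMSO (basal) and 15 uM tetraoctylammonium bromide (100%). LYMP1-001 lymphoblastoid cells, 2500/well, 16 hr compound at 37 C; dead-cell protease fluorescence, Ex/Em 485/520.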

[11] = MultiTox-Fluor Cytotoxicity Assay - LYMP1-001 - Live Cells (AID 947);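 further: 0% = DMSO only and full inhibition = tetraoctylammonium bromide control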
[12] = Cell Viability - LYMP1-002 - Assay at 16 hr (AID 948);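 further: 0% = DMSO alone and full effect = 92 µM tetraoctylammonium bromide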
In short: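 LYMP1-002 human lymphoblastoid cells, 2500/well; 5 hr 37 C; cpd 16 hr 37 C; CellTiter-Glo 30 min RT; luminescence (ATP). Concentration-response, Hill-fit AC50. Pos ctrl tetraoctylammonium bromide.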

[13] = MultiTox-Fluor Cytotoxicity Assay - LYMP1-002 - Live Cells (AID 955);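 further: cells exposed to compound for 16 hours; on the % scale 0 is the no-effect control and ±100 the full control effect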
In short: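 Cytotoxicity in the human lymphoblastoid line LYMP1-002 is measured as loss of live-cell protease activity after 16 h treatment in complete culture medium. AC50 is derived from Hill-equation fits of qHTS concentration-response data.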

[14] = MultiTox-Fluor Cytotoxicity Assay - LYMP1-003 - Dead Cells (AID 961);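 further: cells exposed to compound for 16 h at 37 °C; 0% = DMSO and 100% = tetraoctylammonium bromide; nearly all actives have a fitted effect of over 70% in size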
In short: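 Human lymphoblastoid LYMP1-003 cells (2500/well) were treated with compounds for 16 hr at 37 C in complete medium. Dead-cell protease release was read by bis-AAF-R110 fluorescence (Ex/Em 485/520). AC50 came from Hill fits, normalized to DMSO and 15 uM tetraoctylammonium bromide.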

[15] = MultiTox-Fluor Cytotoxicity Assay - LYMP1-003 - Live Cells (AID 962);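 further: cells exposed to compound for 16 hours at 37 °C; 0% = DMSO only and full loss = 92 µM tetraoctylammonium bromide; cytotoxic hits lower the live-cell protease signal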
In short: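 Cells plated at 2500 per well and incubated 5 hr; compounds added and incubated 16 hr at 37 C; MultiTox-Fluor reagent added for 60 min at room temperature; fluorescence of liberated AFC measured at 405/510 nm.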

[16] = Cell Viability - LYMP1-003 - Assay at 24 hr (AID 963);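 further: plate controls were DMSO only for no effect and tetraoctylammonium bromide positive control for full effect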
In short: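 Acute toxicity in LYMP1-003 lymphoblastoid cells: 24 hr compound treatment at 37 C, ATP measured with CellTiter-Glo after 30 min at room temperature. AC50 derived by fitting the Hill equation to qHTS titrations.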

[17] = Cell Viability - LYMP1-003 - Assay at 40 hr (AID 964); further: on the % scale 0 is the no-effect control and ±100 the full control effect; nearly all actives have a fitted effect of over 60% in size
In short: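 This qHTS cytotoxicity screen treats human lymphoblastoid cells (LYMP1-003) with compounds for 40 hr and quantifies cellular ATP via luciferase luminescence.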

[18] = Cell Viability - LYMP2-003 (AID 965);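 further: cells exposed to compounds for 24 h before reading; 0% = DMSO only and full effect = 92 µM tetraoctylammonium bromide; nearly all actives have a fitted effect of over 50% in size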
In short: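 CellTiter-Glo luminescence (cellular ATP) after 24 h compound exposure at 37 C in complete medium; 2500 cells/well, 5 h settling beforehand. Concentration-response fitted to standard Hill equation for AC50. Tetraoctylammonium bromide served as positive control.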

[19] = MultiTox-Fluor Cytotoxicity Assay - LYMP1-002 - Dead Cells (AID 960);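 further: cells exposed to compound for 16 h at 37 °C; 0% = DMSO and 100% = tetraoctylammonium bromide; nearly all actives have a fitted effect of over 60% in size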
In short: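 Acute cytotoxicity in a human lymphoblastoid line is scored as rising dead-cell protease signal after 16 hr exposure at 37 C, measured fluorometrically (485/520).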

Sequence of Cytochrome P450 3A4 (Homo sapiens) (P08684 whole entry, looked up): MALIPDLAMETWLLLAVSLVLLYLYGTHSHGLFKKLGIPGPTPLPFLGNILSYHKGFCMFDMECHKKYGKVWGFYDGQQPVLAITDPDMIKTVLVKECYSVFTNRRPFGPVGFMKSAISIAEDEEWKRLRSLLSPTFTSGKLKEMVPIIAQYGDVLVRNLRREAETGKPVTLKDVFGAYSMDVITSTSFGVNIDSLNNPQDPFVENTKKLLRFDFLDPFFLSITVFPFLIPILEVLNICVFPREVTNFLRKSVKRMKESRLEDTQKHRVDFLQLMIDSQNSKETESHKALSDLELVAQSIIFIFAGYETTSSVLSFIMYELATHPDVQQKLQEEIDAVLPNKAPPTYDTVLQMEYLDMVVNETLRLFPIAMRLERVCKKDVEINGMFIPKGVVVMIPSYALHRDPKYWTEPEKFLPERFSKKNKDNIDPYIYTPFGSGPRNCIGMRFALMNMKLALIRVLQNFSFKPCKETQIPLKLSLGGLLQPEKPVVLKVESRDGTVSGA

Cc1ccc(Br)cc1
inactive: caspase-3 activation [1] -0.699% | outcome [2] | caspase-3 activation [3] 0.265% | caspase-3 activation [4] 0.98% | outcome [5] | outcome [6] | Potency [7] | Potency [8] | Potency [9] | outcome [10] | outcome [11] | outcome [12] | outcome [13] | Potency [14] | Potency [15] | Potency [16] | Potency [17] | Potency [18]

COC(=O)c1ccccc1
inactive: caspase-3 activation [1] 0.596% | outcome [2] | caspase-3 activation [3] 3.83% | caspase-3 activation [4] -1.66% | outcome [5] | outcome [6] | Potency [7] | Potency [8] | Potency [9] | outcome [10] | outcome [11] | outcome [12] | outcome [13] | Potency [15] | Potency [16] | Potency [17] | Potency [18]

CCOC(=O)C(C)C(C)=O (stereo unspecified)
inactive: caspase-3 activation [1] 1.11% | outcome [2] | caspase-3 activation [3] 0.941% | caspase-3 activation [4] -0.825% | outcome [5] | outcome [6] | Potency [7] | Potency [8] | Potency [9] | outcome [10] | outcome [11] | outcome [12] | outcome [13] | Potency [14] | Potency [15] | Potency [16] | Potency [17] | Potency [18]

CC1(N)CCC(C(C)(C)N)CC1 (stereo unspecified)
inactive: caspase-3 activation [1] -0.66% | outcome [2] | caspase-3 activation [3] 0.688% | caspase-3 activation [4] -1.41% | outcome [5] | outcome [6] | Potency [7] | Potency [8] | Potency [9] | outcome [10] | outcome [11] | outcome [12] | outcome [13] | Potency [14] | Potency [15] | Potency [16] | Potency [17] | Potency [18]

C=CCOC(=O)COCCC(C)C
inactive: caspase-3 activation [1] -0.0239% | outcome [2] | caspase-3 activation [3] -0.913% | caspase-3 activation [4] -2.01% | outcome [5] | outcome [6] | Potency [7] | Potency [8] | Potency [9] | outcome [10] | outcome [11] | outcome [12] | outcome [13] | outcome [19] | Potency [15] | Potency [16] | Potency [17]

Nc1ccc(F)cc1F
inactive: caspase-3 activation [1] -0.571% | outcome [2] | caspase-3 activation [3] -0.359% | caspase-3 activation [4] 0.487% | outcome [5] | outcome [6] | Potency [7] | Potency [8] | Potency [9] | outcome [10] | outcome [11] | outcome [12] | outcome [13] | Potency [14] | Potency [15] | Potency [16] | Potency [17] | Potency [18]

O=C(O)c1ccc(C(=O)O)cc1
inactive: caspase-3 activation [1] -1.02% | outcome [2] | caspase-3 activation [3] 0.895% | caspase-3 activation [4] -1.8% | outcome [5] | outcome [6] | Potency [7] | Potency [8] | Potency [9] | outcome [10] | outcome [11] | outcome [12] | outcome [13] | Potency [14] | Potency [15] | Potency [16] | Potency [17] | Potency [18]

CC(C)=C1CCC(C)CC1=O (stereo unspecified)
inactive: caspase-3 activation [1] 0.404% | outcome [2] | caspase-3 activation [3] -0.0437% | caspase-3 activation [4] -0.681% | outcome [5] | outcome [6] | Potency [7] | Potency [8] | Potency [9] | outcome [10] | outcome [11] | outcome [12] | outcome [13] | outcome [19] | Potency [15] | Potency [16] | Potency [17] | Potency [18]

CO[Si](CCCNCCC[Si](OC)(OC)OC)(OC)OC
inactive: caspase-3 activation [1] 0.876% | outcome [2] | caspase-3 activation [3] 0.962% | caspase-3 activation [4] -1.43% | outcome [5] | outcome [6] | Potency [7] | Potency [8] | Potency [9] | outcome [10] | outcome [11] | outcome [12] | outcome [13] | Potency [14] | Potency [15] | Potency [16] | Potency [17] | Potency [18]

CCCOCC(C)OCC(C)O (stereo unspecified)
inactive: caspase-3 activation [1] -0.26% | outcome [2] | caspase-3 activation [3] -0.229% | caspase-3 activation [4] 0.323% | outcome [5] | outcome [6] | Potency [7] | Potency [8] | Potency [9] | outcome [10] | outcome [11] | outcome [12] | outcome [13] | Potency [14] | Potency [15] | Potency [16] | Potency [17] | Potency [18]

ICCc1ccccc1
inactive: caspase-3 activation [1] 0.262% | outcome [2] | caspase-3 activation [3] 0.877% | caspase-3 activation [4] 3.13% | outcome [5] | outcome [6] | Potency [7] | Potency [8] | Potency [9] | outcome [10] | outcome [11] | outcome [12] | outcome [13] | Potency [14] | Potency [15] | Potency [16] | Potency [17] | Potency [18]

O=C1OC(=O)c2c(Cl)c(Cl)c(Cl)c(Cl)c21
inactive: caspase-3 activation [1] -0.0678% | outcome [2] | caspase-3 activation [3] -0.63% | caspase-3 activation [4] 1.4% | outcome [5] | outcome [6] | Potency [7] | Potency [8] | Potency [9] | outcome [10] | outcome [11] | outcome [12] | outcome [13] | Potency [14] | Potency [15] | Potency [16] | Potency [17] | Potency [18]

O=C(O)c1ccccc1[N+](=O)[O-]
inactive: caspase-3 activation [1] 0.745% | outcome [2] | caspase-3 activation [3] 1.85% | caspase-3 activation [4] 2.82% | outcome [5] | outcome [6] | Potency [7] | Potency [8] | Potency [9] | outcome [10] | outcome [11] | outcome [12] | outcome [13] | Potency [14] | Potency [15] | Potency [16] | Potency [17] | Potency [18]

CC(=O)c1ccc([N+](=O)[O-])cc1
inactive: caspase-3 activation [1] -0.175% | outcome [2] | caspase-3 activation [3] 0.949% | caspase-3 activation [4] -0.704% | outcome [5] | outcome [6] | Potency [7] | Potency [8] | Potency [9] | outcome [10] | outcome [11] | outcome [12] | outcome [13] | outcome [19] | Potency [15] | Potency [16] | Potency [17] | Potency [18]

O=C(O)CNC(=O)c1ccc(CO)o1
inactive: caspase-3 activation [1] -0.765% | outcome [2] | caspase-3 activation [3] -0.71% | caspase-3 activation [4] -0.0261% | outcome [5] | outcome [6] | Potency [7] | Potency [8] | Potency [9] | outcome [10] | outcome [11] | outcome [12] | outcome [13] | Potency [14] | Potency [15] | Potency [16] | Potency [17]

O=C(O)c1c(Cl)cccc1Cl
inactive: caspase-3 activation [1] 0.0651% | outcome [2] | caspase-3 activation [3] -0.197% | caspase-3 activation [4] 0.49% | outcome [5] | outcome [6] | Potency [7] | Potency [8] | Potency [9] | outcome [10] | outcome [11] | outcome [12] | outcome [13] | Potency [14] | Potency [15] | Potency [16] | Potency [17] | Potency [18]

O=[N+]([O-])c1cc(C(F)(F)F)ccc1Cl
inactive: caspase-3 activation [1] -0.64% | outcome [2] | caspase-3 activation [3] 0.0893% | caspase-3 activation [4] -0.647% | outcome [5] | outcome [6] | Potency [7] | Potency [8] | Potency [9] | outcome [10] | outcome [12] | outcome [13] | outcome [19] | Potency [14] | Potency [15] | Potency [16] | Potency [17] | Potency [18]

C=C(C)C(=O)OCCCCCC
inactive: caspase-3 activation [1] 0.76% | outcome [2] | caspase-3 activation [3] 0.664% | caspase-3 activation [4] -0.643% | outcome [5] | outcome [6] | Potency [7] | Potency [8] | Potency [9] | outcome [10] | outcome [12] | outcome [13] | outcome [19] | Potency [14] | Potency [15] | Potency [16] | Potency [17] | Potency [18]
